Consider 36 compounds from PubChem BioAssay.

The subject of the experiment is Inhibin beta A chain (activin A). Put plainly: small molecules binding activin A – biochemical, small-molecule microarray, 635 nm fluorescence scan, primary screen (AID 1107).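 Further: mouse activin A protein probed at 4.33 µg/mL on printed slides; score merges bound-protein fluorescence near 667 nm with spot signal-to-noise.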 The settings on record: INHBA, higher = more signal.
As for `O=C1C=C[C@@H](O)[C@@H]2[C@@H]3C(=O)N(C4CCCCC4)C(=O)[C@@H]3CC[C@@H]12`, the composite z-score is 0.234.

In turn, `C[C@@H]1CC[C@H]2C(=O)OC(Cc3ccccc3)CN2[C@H]1c1ccc(Br)cc1` (stereo partly specified) displayed a composite z-score of 0.445.

As to `O=C1[C@H]2[C@H]3[C@H](O)[C@H](O)CC(=NO[C@@H]4O[C@H](CO)[C@@H](O)[C@H](O)[C@H]4O)[C@H]3CC[C@H]2C(=O)N1c1ccc(F)cc1F`, the composite z-score was -1.81.

Turning to `COc1ccc(COC(=O)NN=C2C[C@@H](O)[C@@H](O)[C@@H]3[C@@H]4C(=O)N([C@@H](C)c5ccccc5)C(=O)[C@@H]4CC[C@H]23)cc1`, the composite z-score came out at 0.541.

Turning to `CC(=O)OC[C@H]1O[C@H](CC=NO[C@H](C)c2cn([C@@H]3COC[C@H]3O)nn2)C=C[C@@H]1OC(C)=O`, the composite z-score worked out at 0.257.

Compound `COc1ccc(O[C@H]2C=C[C@@H](c3ccccc3)O[C@@H]2CO)cc1` showed a composite z-score of 0.622.

With `CCOC(=O)[C@H](Cc1ccccc1)NC(=O)CCC1CC(OC(=O)NCCc2ccc(F)cc2)CC2(CCCC(COC(=O)NCCOc3ccccc3)O2)O1` (stereo partly specified), the composite z-score was -0.155.

With `O=C1C[C@@H](O)[C@@H](O)[C@@H]2[C@@H]3C(=O)N(C4CCCCC4)C(=O)[C@@H]3CC[C@@H]12`, the composite z-score was -0.156.

Take `CC(CCN1CCCCc2nc(C)c(C)cc21)=NO[C@@H](C)c1cc(-c2c(C)cc(C)cc2C)no1`: the composite z-score worked out at 0.823.

For the compound `CCOC(=O)[C@H](CC(C)C)NC(=O)CCC1CC(OC(=O)NCc2ccc3c(c2)OCO3)CC2(CCCC(COC(=O)NCCOc3ccccc3)O2)O1` (stereo partly specified), the composite z-score is 0.267.

For `C=CC[C@@H]1C=C[C@H](ON=C(C)CCN2CCCc3nc(C)c(C)cc32)[C@@H](CO)O1`, the composite z-score was found to be 2.04.

In turn, `O=C1CCCC=C1C(O)C1CCCCC1` (stereo unspecified) returned a composite z-score of 0.615.

The compound `CO[C@H]1COC(=O)CC=C[C@H](C)[C@H](OC)COC(=O)[C@@H](C)NC(=O)CC=C[C@@H]1C` returned a composite z-score of 1.64.

The compound `COC(=O)CC=C[C@@H](C)[C@@H](C=NOC[C@@H](C)[C@H](OCc1ccccc1)C(C)C)OC` registered a composite z-score of -0.283.

Take `CC(C)CON=C1C[C@@H](O)[C@@H](O)[C@@H]2[C@@H]3C(=O)N(C(C)(C)C)C(=O)[C@@H]3CC[C@@H]12`: the composite z-score is 0.418.

As for `CC1(C)O[C@H]2OC([C@H](O)CON3C(=O)c4ccccc4C3=O)[C@H](O)[C@H]2O1` (stereo partly specified), the composite z-score was -0.582.

Consider `CCOC(=O)CCN1C(=O)[C@H]2[C@H]3[C@H](O)[C@H](O)CC(=NNC(=O)OCC)[C@H]3CC[C@H]2C1=O`, for which the composite z-score turned out to be 1.26.

Consider `CCN(CC)CC(O)CN1CCCCc2nc(C)c(C)cc21` (stereo unspecified), for which the composite z-score is 0.29.

Compound `CC(C)=NO[C@@H](C)c1cn([C@H](CO)Cc2ccccc2)nn1` registered a composite z-score of 0.111.

`O=C(NN=C1C[C@@H](O)[C@@H](O)[C@@H]2[C@@H]3C(=O)N(Cc4ccccc4)C(=O)[C@@H]3CC[C@H]12)OCc1ccccc1` had a composite z-score of -0.0371.

The compound `CCOC(=O)CCN1C(=O)[C@H]2[C@H]3[C@H](O)[C@H](O)CC(=NOCC=C(C)CCC=C(C)C)[C@H]3CC[C@H]2C1=O` had a composite z-score of -1.82.

In turn, `CC(=O)OC[C@H]1O[C@@H](ON=C2[C@H]3CCn4c(=O)n(-c5ccccc5)c(=O)n4[C@H]3[C@H](O)[C@@H]3O[C@H]23)[C@H](OC(C)=O)[C@@H](OC(C)=O)[C@@H]1OC(C)=O` registered a composite z-score of -0.1.

`O=C1CCCC=C1C(O)COCc1ccccc1` (stereo unspecified) yielded a composite z-score of 0.53.

`C[C@H]1CC[C@@H](C(=O)O)N[C@@H]1c1cccc(N2CCCC2=O)c1` gave a composite z-score of 0.292.

In turn, `COC(=O)[C@H](C)NC(=O)CCC1CC(OC(=O)NCc2ccc3c(c2)OCO3)CC2(CCCC(COC(=O)NCCCN3CCCC3=O)O2)O1` (stereo partly specified) gave a composite z-score of -0.109.

Compound `CC(C)(C)N1C(=O)[C@H]2[C@@H]3C(=CC[C@H]2C1=O)C(=O)[C@H]1O[C@H]1[C@H]3O` had a composite z-score of 0.555.

Compound `CCOC(=O)NN=C1C[C@@H](O)[C@@H](O)[C@@H]2[C@@H]3C(=O)N(C[C@@H]4CCCO4)C(=O)[C@@H]3CC[C@H]12` yielded a composite z-score of 0.17.

`CC(C)=CCCC(C)=CCON=C1C[C@@H](O)[C@@H](O)[C@@H]2[C@@H]3C(=O)N(Cc4ccc5c(c4)OCO5)C(=O)[C@@H]3CC[C@H]12` had a composite z-score of 1.02.

On to `CC(=O)OC[C@H]1O[C@H](CC=NOC(C)CN2CCCCc3nc(C)c(C)cc32)C=C[C@@H]1OC(C)=O` (stereo partly specified), for which the composite z-score stood at 1.13.

`CCOC(=O)[C@H](Cc1ccccc1)NC(=O)CCC1CC(OC(=O)NCCc2ccc(F)cc2)CC2(CCCC(COC(=O)NCc3cccc(C(F)(F)F)c3)O2)O1` (stereo partly specified): the composite z-score was -0.335.

Take `O=C1C=C[C@@H](O)[C@@H]2[C@@H]3C(=O)N(Cc4ccc5c(c4)OCO5)C(=O)[C@@H]3CC[C@@H]12`: the composite z-score is -0.513.

In turn, `O=C1CCCC=C1C(O)c1ccc([N+](=O)[O-])cc1` (stereo unspecified) came in with a composite z-score of 0.478.

In turn, `COC(=O)CC=C[C@@H](C)[C@@H](C=NOC(C)CN1CCCCc2nc(C)c(C)cc21)NS(=O)(=O)c1ccc(C)cc1` (stereo partly specified) displayed a composite z-score of 1.15.

Compound `CC(CCC(=O)OC[C@H]1O[C@H](C#Cc2ccccc2)C=C[C@@H]1Oc1ccc(C)cc1)=NOC(C)CN1CCCc2nc(C)c(C)cc21` (stereo partly specified) registered a composite z-score of 0.531.

As to `CCN1C(=O)[C@H]2[C@H]3[C@H](O)[C@H](O)CC(=NO[C@H](C)c4cn([C@@H]5COC[C@H]5O)nn4)[C@@H]3CC[C@H]2C1=O`, the composite z-score was -0.322.

As to `COc1ccc(-c2cnnc(CCCn3ccnc3-c3ccccc3)n2)cc1`, the composite z-score was found to be 0.327.
